MCF10A rerep = induces DNA re-replication in MCF 10a normal breast cells; MCF 10A DNA re-replication, Hoechst nuclear intensity, 48 h; Potency, µM (series often up to 46.1 µM), without a hit: at the highest dose activity, positive = re-replication, actives largely listed as activators; 350,000 tested, 2.9% active; AID 624296; note: potency is the fitted concentration of half-maximal effect; % of control where 0% means no effect; nearly all actives have a fitted effect of over 50% in size
IL-1B inflam inh = inhibitors of inflammasome signaling (IL-1 beta secretion); THP-1 LPS/ATP IL-1B secretion, AlphaLISA, 16 h; hits give low values; activity change, % at 57.5 µM; 360,000 tested, 4.7% active; AID 743279; in the data active = activity change below about -50%; inconclusive = mostly about -30% to -49%; note: % is set by controls: 0 for no effect and ±100 for the full control effect
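Secreted IL-1B measured by AlphaLISA bead assay after 16 h compound exposure of THP-1 cells; compounds (final up to 57.5 uM) added 1 h before LPS (250 ng/mL) and ATP (1.25 mM) stimulation; lower signal means less secretion.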
SW480 rereplic = inducers of DNA re-replication in SW480 colon cancer cells; SW480 DNA re-replication, Hoechst DNA content imaging, 48 h; AID 624297; Potency, µM (series often up to 46.1 µM), for the others: top-dose re-replication activation, hits mostly activators; 340,000 tested, 1.8% active; note: potency is the fitted concentration of half-maximal effect; % of control where 0% means no effect; nearly all actives have a fitted effect of over 55% in size
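Image-based DNA-content assay: after two days of treatment, nuclei were labelled with the DNA dye Hoechst and imaged, and hits were compounds raising the count of nuclei showing high fluorescence intensity.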
RORgamma inh = ROR gamma (mouse) transcription inhibition. P51450. Drosophila S2 Gal4-RORgamma UAS-luciferase reporter, 20 h. Potency, µM (highest dose often 53.6 µM), for the others: top-dose activity change, negative = inhibition, hits mostly inhibitors. 310,000 tested, 5.4% active. AID 2551; note: potency is the fitted concentration of half-maximal effect; % is set by controls: 0 for no effect and ±100 for the full control effect; nearly all actives have a fitted effect of over 60% in size
Target sequence (P51450 whole entry, looked up, the tested form may be a part): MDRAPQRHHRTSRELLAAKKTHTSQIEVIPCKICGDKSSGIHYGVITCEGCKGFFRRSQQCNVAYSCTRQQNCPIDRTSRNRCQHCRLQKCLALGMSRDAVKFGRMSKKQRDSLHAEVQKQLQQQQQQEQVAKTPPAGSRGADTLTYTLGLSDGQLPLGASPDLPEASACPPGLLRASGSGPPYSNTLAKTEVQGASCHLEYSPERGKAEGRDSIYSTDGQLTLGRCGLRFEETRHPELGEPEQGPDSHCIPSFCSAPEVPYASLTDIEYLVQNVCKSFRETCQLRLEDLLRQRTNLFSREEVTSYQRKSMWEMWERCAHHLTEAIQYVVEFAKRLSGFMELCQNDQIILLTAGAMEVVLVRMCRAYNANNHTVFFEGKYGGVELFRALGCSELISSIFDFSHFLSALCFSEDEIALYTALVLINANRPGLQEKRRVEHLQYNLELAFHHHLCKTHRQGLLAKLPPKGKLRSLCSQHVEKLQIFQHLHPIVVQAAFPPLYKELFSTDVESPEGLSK
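Luminescence from a UAS-regulated Photinus luciferase reporter in stably transfected Drosophila Schneider cells is measured; decreased signal marks ROR gamma inhibition. Fusion expression is induced by 700 uM copper sulfate for 20 hr.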
Gal4-VP16 FLuc = counter-screen for ROR gamma inhibitors: Gal4-VP16 reporter; Drosophila S2 Gal4-VP16 UAS-luciferase, luminescence, 20 h; Potency, µM (titrated, usually from 53.6 µM), for inactives: top-dose activity, negative = inhibition, actives largely listed as inhibitors; 310,000 tested, 3.5% active; AID 2546;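 note: Gal4-VP16 expression switched on by copper sulfate through the metallothionein promoter; potency is the fitted concentration of half-maximal effect; % is set by controls: 0 for no effect and ±100 for the full control effect; nearly all actives have a fitted effect of over 50% in size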
Numbers without * were called inactive; i = inactive; ? = inconclusive; . = no result given; [ ] = remark or other dose. The list is not random: actives were taken first. Their share in the collection is about 11%. Unless noted, calls come from the whole dose curve; as a rule, active = well fitted curve in the direction sought with a large enough effect; inconclusive = small, poorly fitted or top-dose-only effect, or another doubt; inactive = no such curve, though single readings can be large; an effect the other way counts as inactive or inconclusive.

SMILES	MCF10A rerep	IL-1B inflam inh	SW480 rereplic	RORgamma inh	Gal4-VP16 FLuc
Cc1nnc(N(Cc2ccco2)C(=O)c2cccc(C#N)c2)s1	4%	7	?	13µM*	1%
CCOC(=O)c1csc(N/N=C2\CCc3ccccc32)n1	?	-93*	-5%	10µM*	?
CCOc1ccc2noc3c2c1C(=O)c1ccccc1-3	-14%	9	-10%	-33%	-18%
Cc1oc(-c2cccc(Cl)c2)nc1CN(C)C1CCOC1 (stereo not given)	0%	-7	3%	?	-3%
O=C(NC1CCN(Cc2ccccc2)CC1)c1cccc(S(=O)(=O)Nc2cc(C(F)(F)F)ccc2Cl)c1	?	-6	28%	43%	-3%
CCCC(=O)NC(=S)Nc1c(C)cc(Br)cc1C	2%	73	15%	.	.
CC1CC(C)CN(C(=O)c2cc3c(=O)n4ccccc4nc3s2)C1 (stereo not given)	21µM*	-1	27%	16%	6%
COc1cccc(/C=N/Nc2cc(Cl)nc(C)n2)c1O	7.3µM*	14	0.29µM*	0.5µM*	2.8µM*
CCN1C(=O)[C@@H]2[C@@H](c3ccc(-c4ccc(F)cc4)cc3)N3CCCC[C@@]3(C(=O)OC)[C@@H]2C1=O	?	11	-6%[9.22 µM]	.	.
NC(c1csc(Nc2cc(Oc3ccccc3)ncn2)n1)c1ccccc1Cl (stereo not given)	.	-89*	.	.	.
C=CC(=O)N1C/C=C\C(c2ccc(OC)cc2)N(Cc2ccc(F)cc2)C(=O)C1 (stereo not given)	0%	-61*	-9%	-25%	8%
S=C(Nc1cc(Cl)ccc1Oc1ccccc1)N1CCN(c2ccccn2)CC1	?	-79*	18%	11µM*	?
NC(=O)CC(NC(=O)c1cccc(Br)c1)c1ccc(N2CCN(c3ccc(F)cc3)CC2)c([N+](=O)[O-])c1 (stereo not given)	?	-1	-1%	?	?
CCCn1c(NC(=O)c2ccccc2)nc2ccccc21	5%	25	3%	0.79µM*	1.8µM*
CN1Cc2c(N3CCOCC3)nc3sc(C(=O)c4ccc(Br)cc4)c(N)c3c2CC1(C)C	18µM*	.	?	11µM*	?
CC(C)C(=O)Nc1cc(C(F)(F)F)ccc1N1CCOCC1	-6%	10	2%	37%	1%
O=C(CSc1ncn[nH]1)N1N=C2/C(=C/c3ccccc3)CCCC2C1c1ccccc1 (stereo not given)	?	-13	-6%	?	0%
O=C(NCc1ccccc1Cl)c1ccc2sc([C@@H]3O[C@H](CO)[C@H](O)[C@H](O)[C@H]3O)nc2c1	.	11	.	.	.
CCCNC(=O)c1nnsc1S(=O)c1ccc(Cl)cc1 (stereo not given)	3.3µM*	-102*	23µM*	1.1µM*	4µM*
CC1=NN(c2ccccc2)C(=O)/C1=C\c1ccc(Oc2ccc([N+](=O)[O-])cc2[N+](=O)[O-])cc1	?	-29	14%	-39%	?
COc1ccc(S(=O)(=O)N[C@@H](CSCc2ccccc2)C(=O)O)cc1	0%	14	-2%	-10%	3%
Cc1cc(C)nc(/N=C(\N)Nc2ccc3c(c2)OCCO3)n1	?	-78*	140%	12%	-7%
CCNc1nc(CN2CCCCC2)nc2scc(-c3ccccc3)c12	-1%	-91*	-6%	16µM*	?
COc1ccc(/C=N\NC(=O)c2ccccc2OC)cc1COc1ccccc1C	12%	-19	2%	?	-17%
C/C(=N\NC(=O)c1ccc(CSc2cccc3cccnc23)cc1)C1CCCCC1	-50%	-4	-41%	-21%	-4%
SMILES	MCF10A rerep	IL-1B inflam inh	SW480 rereplic	RORgamma inh	Gal4-VP16 FLuc
CNC(=S)Nc1ccc(OC(F)(F)F)cc1	-1%	0	16%	7.1µM*	10µM*
CCOC(=O)CC(=O)CSc1nc2c(sc(=S)n2-c2ccc(OCC)cc2)c(=O)[nH]1	2%	-53*	-4%	179%	-4%
O=C(CNC(=O)c1[nH]cnc1C(=O)N[C@@H](Cc1ccccc1)C(=O)OCc1ccccc1)OCc1ccccc1	?	-8	-93%[9.22 µM]	?	?
FC(F)(F)c1ccccc1-n1c(-c2cnccn2)n[nH]c1=S	3%	17	-8%	11µM*	-1%
CCCCc1ccc(S(=O)(=O)NC(=O)C2(C)CCN2C(=O)c2cccc(F)c2)cc1 (stereo not given)	.	47	.	.	.
CCOC(=O)c1cnc2ccc(C)cc2c1N(C)Cc1ccccc1	?	-68*	18%	-35%	-11%
CS(=O)(=O)c1nc(S(=O)(=O)c2ccc(Cl)cc2)c(N2CCN(CCO)CC2)s1	3%	-68*	?	-27%	-1%
CCOC(=O)C1(C)CCCN(C(=O)c2ccc(OC)cc2)C1 (stereo not given)	.	-8	.	.	.
COc1ccc(Nc2nc(C)nc3c2nnn3Cc2ccccc2Cl)c(OC)c1	3.3µM*	0	0%	3%[1.91 µM]	-4%
C/C(=N\NC(=O)c1ccc(Cn2cc(Br)cn2)o1)c1ccc(NC(=O)c2ccoc2C)cc1	?	i	?	.	.
O=C(Nc1ccccc1C(F)(F)F)C1CCN(C(=O)Cc2ccccc2)CC1	5%	0	-4%	-18%	4%
Cc1ccc(NC(=O)CC2S/C(=N/N=C/C=C/c3ccccc3)NC2=O)cc1Cl (stereo not given)	-4%	20	-1%	4µM*	4µM*
COc1ccc(/C=C/C(=O)c2ccc(Cl)s2)cc1O	?	-27	?	-19%	26%
Cn1nnnc1SCCNCc1ccccc1OCc1ccc(Cl)cc1	27%	-89*	-4%	?	-22%
CCNc1ccc2noc3c2c1C(=O)c1ccccc1-3	?	-94*	6%	-37%	-18%
Cc1ccc(-n2c(-c3cnccn3)n[nH]c2=S)c(Br)c1	-24%	49	-33%[1.84 µM]	7.9µM*	-26%
CCN1C(=O)c2cccc3c(S(=O)(=O)Nc4ccccc4)ccc1c23	23µM*	94	13%	-36%	?
CC12CCC(=O)N1C(C(=O)Nc1nc3ccc(Cl)cc3s1)CS2 (stereo not given)	?	-84*	-225%	.	.
Cc1ccccc1N1CCN(Cc2nc(Cc3ccccc3)no2)CC1	11%	4	0%	22%	6%
O=C1c2ccccc2[C@@H]2C[C@H]3O[C@H]3CCN12	-3%	42	-6%	.	.
CCOc1cc(CNc2ccc3c(c2)OCCO3)cc(Br)c1OCC	2.6µM*	-11	5.8µM*	?	?
CC(=O)c1ccc2c3c(cc(C)c2c1)CCCC3	21µM*	12	1%	.	.
CC(=O)c1ccc(OC2(C)CCN(CCOc3ccc(C)cc3)C2)cc1 (stereo not given)	.	-12	.	.	.

Bioassay records (PubChem)
